The list is not random: actives were taken first. Their share in the collection is about 3.2%.
HEK293 cAMP ctrl: qHTS Assay for Agonists of the Thyroid Stimulating Hormone Receptor: Activators of Intracellular cAMP Concentrations in Parental HEK 293. parental HEK293 CNG cAMP sensor, membrane potential fluorescence. Potency, µM (doses to about 57.1 µM), usual class: activators. 73,000 compounds, 2.5% hits; further: nearly all actives have a fitted effect of over 55% in size
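Counterscreen for endogenous-receptor signalling: CNG-channel HEK 293 cells report cAMP rise by membrane depolarization. After 60 min dye equilibration with 100 uM RO 20-1724, compounds incubated 30 min before bottom-read fluorescence at 590 nm.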
BRCT PPI green: qHTS Assay for Inhibitors of BRCT-Phosphoprotein Interaction (Green Fluorophore). Potency, µM (series often up to 76.9 µM), hits mostly inhibitors. BRCA1 BRCT-phosphopeptide binding, green fluorescence polarization. 75,000 compounds, 0.05% hits
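Compounds were incubated for 12 min at room temperature with a complex of 100 nM fluorescein-tagged pBACH1 decapeptide and 250 nM His-tagged BRCT protein. Buffer was phosphate pH 7.3 with EDTA, DTT and Tween 20. Disruption of binding lowers the polarization signal.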
Pol III holo inh: qHTS Assay for Inhibitors of DNA Polymerase III Holoenzyme System; reconstituted DNA polymerase III holoenzyme replication, biochemical; 71,000 compounds, 0.25% hits; AID 603, 2007; Potency, µM (doses to about 57.1 µM)
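Reconstituted *E. coli* holoenzyme (0.35 nM Pol III, 1 nM beta, 154 nM SSB, 2 nM primase) was preincubated with compound for 15 min at RT. Synthesis on 1.4 nM ssM13Gori ran 35 min, then was stopped with PicoGreen/EDTA and read as dsDNA fluorescence.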
TsaE inh: qHTS Assay for Inhibitors of YjeE | 71,000 compounds, 0.05% hits | purified YjeE enzyme, qHTS inhibition assay | AID 605, 2007 | Potency, µM | tRNA threonylcarbamoyladenosine biosynthesis protein TsaE (Escherichia coli (strain …
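Purified YjeE (10 uM) with BODIPY Texas Red-labeled ADP probe (2 uM); compounds pin-transferred, 15 min at room temperature. Binding inhibition read as decreased fluorescence polarization; ADP titration as control.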
BRCT PPI red: qHTS Assay for Inhibitors of BRCT-Phosphoprotein Interaction (Red Fluorophore); Breast cancer type 1 susceptibility protein (Homo sapiens), P38398; BRCT-phosphopeptide binding, red fluorescence polarization; Potency, µM (doses to about 76.9 µM), actives largely listed as inhibitors; 75,000 compounds, 0.03% hits; AID 892, 2007
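Fluorescence polarization: 100 nM His-tagged BRCA1 BRCT with 100 nM TAMRA-labelled phospho-BACH1 decapeptide, phosphate buffer pH 7.3 with 150 mM NaCl, DTT, 0.01% Tween 20; 12 min RT. Binding inhibition seen as FP decrease.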
TSHR agonist: qHTS Assay for Agonists of the Thyroid Stimulating Hormone Receptor; HEK293-CNG-TSHR cells (CNG channel as cAMP sensor), membrane potential dye, cAMP; Potency, µM (top dose mostly 57.1 µM), actives largely listed as activators; 73,000 compounds, 0.48% hits; active means well fitted activation curve with a large enough effect in the main read-out, with a control signal flat, not every such curve was filed as active; inconclusive means small, poorly fitted or top-dose-only effect, or a change in a side signal; inactive means no such curve, though single readings can be large or run the other way; reference of the percent scale not stated here;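 further: the control signal comes from parental cells without the receptor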
Target sequence (P16473 whole entry, looked up): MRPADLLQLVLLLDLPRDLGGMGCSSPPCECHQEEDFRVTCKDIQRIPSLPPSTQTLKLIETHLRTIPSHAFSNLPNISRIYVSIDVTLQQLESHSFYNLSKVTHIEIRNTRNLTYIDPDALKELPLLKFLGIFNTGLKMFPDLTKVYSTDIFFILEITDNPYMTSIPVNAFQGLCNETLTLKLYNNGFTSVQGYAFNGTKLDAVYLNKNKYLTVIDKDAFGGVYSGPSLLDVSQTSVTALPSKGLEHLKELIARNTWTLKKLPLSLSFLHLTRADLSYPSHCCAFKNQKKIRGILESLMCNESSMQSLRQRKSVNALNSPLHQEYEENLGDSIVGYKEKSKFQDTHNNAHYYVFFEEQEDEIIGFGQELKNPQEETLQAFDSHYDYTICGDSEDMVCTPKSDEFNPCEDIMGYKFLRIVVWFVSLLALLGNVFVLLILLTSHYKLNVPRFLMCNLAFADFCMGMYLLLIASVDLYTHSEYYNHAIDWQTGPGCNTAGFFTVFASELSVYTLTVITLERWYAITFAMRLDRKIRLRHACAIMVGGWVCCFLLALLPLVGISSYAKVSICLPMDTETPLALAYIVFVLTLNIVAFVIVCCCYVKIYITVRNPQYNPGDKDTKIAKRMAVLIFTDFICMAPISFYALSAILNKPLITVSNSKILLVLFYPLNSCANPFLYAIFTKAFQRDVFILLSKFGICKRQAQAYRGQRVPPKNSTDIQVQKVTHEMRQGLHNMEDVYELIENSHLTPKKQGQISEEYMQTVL
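cAMP rise detected as CNG-channel membrane depolarization by fluorescent dye (emission 590 nm), 30 min after compound, following 60 min dye loading containing 100 uM RO 20-1724 at room temperature. Cells: TSHR/CNG HEK 293, with parental CNG HEK 293 as control.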
Hits are given with their value; - = inactive; ? = inconclusive; . = no result shown; [ ] = dose if it differs, or a comment. Unless noted, the call rests on the fitted dose curve; in most records, active means well fitted curve in the direction sought with a large enough effect; inconclusive means small, poorly fitted or top-dose-only effect, or another doubt; inactive means no such curve, though single readings can be large; an effect the other way counts as inactive or inconclusive.

SMILES	HEK293 cAMP ctrl	BRCT PPI green	Pol III holo inh	TsaE inh	BRCT PPI red	TSHR agonist
Cc1nonc1NC(=O)CSc1nc2cc(Cl)ccc2c2c1CCCC2	?	-	-	-	-	?
O=C(O)[C@@H]1CCCN1Cc1c[nH]c2ccccc12	-[11.4 µM]	-[15.4 µM]	-[11.4 µM]	-	-[15.4 µM]	-[11.4 µM]
COCc1nnc(NC(=O)c2ccc(NC(C)=O)cc2)s1	-	-	-	-	-	-
CCn1cc(C2=NOC(C(=O)Nc3ccc4c(c3)OCO4)C2)c(C)n1 (configuration not stated)	1µM	-	.	.	-	?
CCOC(=O)c1oc2ccccc2c1NC(=O)C1CCCCC1	16µM	-	-	-	-	?
COc1ccc2c(c1OC)C(=O)N(c1ccccn1)C2	-	-	-	-	-	-
N#Cc1nc(COc2ccc(Br)cc2)oc1N1CCCCCC1	25.1µM	-	-	-	-	?
COC(=O)c1cccc(Nc2nc3ccccc3nc2C)c1	32µM	-	-	-	-	?
CC1CCN(C(=O)C2Cc3ccccc3CN2S(=O)(=O)c2ccc(F)cc2)CC1 (configuration not stated)	20µM	-	-	-	-	?
CCn1c(=O)cc(SCC(=O)NCc2cccnc2)c2ccccc21	?	-	-	-	-	?
C[C@@H]1OC2C3=C(C(=O)[C@H]4O[C@@H]4[C@H]3O)[C@@H]1[C@H]1[C@H](C)OC=C3[C@H](O)[C@H]4O[C@H]4/C(=N\OCc4ccccc4)[C@@]321	-[11.4 µM]	-[15.4 µM]	.	.	-[15.4 µM]	-[11.4 µM]
CC1(C)Cc2ccccc2C(=O)N1	-	-	-	-	-	-
Cc1ccc(CN2CCN(CC(=O)N3CCC(C(N)=O)CC3)C2=O)cc1	-	-	-	-	-	-
CCOc1ccccc1C(=O)Nc1cc(OC)ccc1OC	25.1µM	-	.	.	-	?
Cc1ccc2nc(C3CCN(C(=O)NCc4ccccc4)CC3)[nH]c2c1	-	-	-	-	-	-
NCCCCN=C(N)N	-	-[3.08 µM]	-	-	-	-
CCS(=O)(=O)N1CCC(C(=O)NCc2cccs2)CC1	-	-	-	-	-	-[11.4 µM]
CCOc1ccccc1C(=O)Nc1cc(Cl)ccc1O	-	-	-	-	-	?
CCOCCCNC(=O)c1ccc2c(c1)OCO2	-	-	-	-	-	-
CCOC(=O)c1cc(-c2ccc3c(c2)OCCO3)nc2c1c(C)nn2CCC#N	20µM	-	-	-	-	?
O=C(NCC(=O)N(Cc1ccc(F)cc1)C(C(=O)NC1CCCC1)c1ccco1)c1ccco1 (configuration not stated)	16µM	-	-	-	-	?
COc1ccccc1C(=O)N1CCN(C(=O)c2ccncc2)CC1	25.1µM	-	-	-	-	?
CCc1nnc(NC(=O)CSc2nnc(-c3ccccc3O)n2-c2ccc(C)cc2C)s1	20µM	-	-	-	-	?
CCCn1c(=O)c(C(=O)NCc2ccncc2)c(O)c2ccccc21	?	-	-	-	-	?
O=C(NC1CCCC1)C(c1cccs1)N(CC1CCCO1)C(=O)Cc1cccs1 (configuration not stated)	0.32µM	-	-	-	-	?
SMILES	HEK293 cAMP ctrl	BRCT PPI green	Pol III holo inh	TsaE inh	BRCT PPI red	TSHR agonist
CC(=O)c1cc(-c2ccccc2)n(CC(=O)NCc2cccs2)c1C	16µM	-	-	-	-	?
COc1ccccc1CN(Cc1cc2cc(C)ccc2[nH]c1=O)Cc1nnnn1Cc1ccco1	20µM	-	-	-	-	?
CN(C)c1ccc(C(c2nnnn2C(C)(C)C)N2CCc3ccccc3C2)cc1 (configuration not stated)	16µM	-	-	-	-	?
Cc1ccc(NC(=O)c2ccc(NS(=O)(=O)c3c(C)noc3C)cc2)cc1C	-	-	-	-	-	-
CCOC(=O)N1CCN(S(=O)(=O)c2ccc(C)cc2)C1c1ccccc1 (configuration not stated)	13µM	-	-	-	-	?
CCn1c(SCC(=O)Nc2nccs2)nnc1-c1cc2cccc(OC)c2o1	-	-	-	-	-	-
COc1ccccc1NC(=O)C1=C(C)NC(SCC(=O)c2ccccc2)=C(C#N)C1c1ccco1 (configuration not stated)	-	-	-	-	-	-
Cc1ccccc1-c1nc(CS(=O)(=O)CC(=O)NCc2ccccc2)c(C)o1	-	-	-	-	-	15.8µM
CCCCNc1cc(C)nc(NCc2ccccc2)n1	6.3µM	-	-	-	-	?
CCOC(=O)N1CCN(C(=O)Cn2ncc3ccccc32)CC1	?	-	25µM	-	-	?
Fc1ccc(-c2nnc(-c3ccc(Cl)cc3Cl)o2)cc1	-	-	-	-	-	-
CN(C)CCn1c(C(=O)Nc2ccccc2)cc2ccccc21	2µM	-	-	-	-	?
Cc1cc(OCC(=O)NCc2nc(-c3ccccc3)no2)c(C)cc1Br	32µM	-	-	-	-	?
COc1ccccc1-n1c(SCC(=O)NC(C)(C)C)nc(O)cc1=O	-	-	-	-	-	-
ON=Cc1cccn1-c1ccccc1	-	-	-	-	-	-
COc1cccc2c1C(=O)c1c(O)c3c(c(O)c1C2=O)C[C@@](O)(C(=O)CO)C[C@@H]3O[C@H]1C[C@H](N)[C@H](O)[C@H](C)O1	-	-	.	.	10µM	-
NC(=O)CN1CCN(C(=O)NC2CCCCC2)CC1	25µM	-	-	-	-	?
COc1ccc(N2CCN(c3oc(COc4ccccc4)nc3C#N)CC2)cc1	0.794µM	-	-	-	-	?
COc1ccc(CN(C(=O)c2ccco2)c2ccc(Br)cc2)cc1OC	32µM	-	-	-	-	?
Cn1c(C(=O)N(Cc2ccccc2)Cc2cccs2)cc2sccc21	15.8µM	-	-	-	-	?
O=C(NC1CCCCC1)C(c1cccs1)N(CC1CCCO1)C(=O)c1csnn1 (configuration not stated)	?	-	-	-	-	?
CCCCOc1cccc(C(=O)Nc2ccc(N3CCN(CC)CC3)cc2)c1	-	-	-	-	-	?

Assay outcomes (PubChem BioAssay)
